The values that follow come from ChEMBL document CHEMBL3988442, “University of Dundee, Small-Polar-MMV Screening Library” (2021).

Set-up in all cases: scale not given: direction of the effect not stated beside the values
For assay [1], the target named is Protein translocase subunit SecA (Escherichia coli (strain K12)) (UniProt P10408). In words: Assay to Identify E. coli SecA ATPase Inhibitors. The format is functional. The following applies: 30 µM.
Assay [2] deals with T1, Ubiquitin-activating enzyme e1, putative (Leishmania donovani (strain BPK282A1)) (UniProt E9BSI1).
T1 sequence (whole entry): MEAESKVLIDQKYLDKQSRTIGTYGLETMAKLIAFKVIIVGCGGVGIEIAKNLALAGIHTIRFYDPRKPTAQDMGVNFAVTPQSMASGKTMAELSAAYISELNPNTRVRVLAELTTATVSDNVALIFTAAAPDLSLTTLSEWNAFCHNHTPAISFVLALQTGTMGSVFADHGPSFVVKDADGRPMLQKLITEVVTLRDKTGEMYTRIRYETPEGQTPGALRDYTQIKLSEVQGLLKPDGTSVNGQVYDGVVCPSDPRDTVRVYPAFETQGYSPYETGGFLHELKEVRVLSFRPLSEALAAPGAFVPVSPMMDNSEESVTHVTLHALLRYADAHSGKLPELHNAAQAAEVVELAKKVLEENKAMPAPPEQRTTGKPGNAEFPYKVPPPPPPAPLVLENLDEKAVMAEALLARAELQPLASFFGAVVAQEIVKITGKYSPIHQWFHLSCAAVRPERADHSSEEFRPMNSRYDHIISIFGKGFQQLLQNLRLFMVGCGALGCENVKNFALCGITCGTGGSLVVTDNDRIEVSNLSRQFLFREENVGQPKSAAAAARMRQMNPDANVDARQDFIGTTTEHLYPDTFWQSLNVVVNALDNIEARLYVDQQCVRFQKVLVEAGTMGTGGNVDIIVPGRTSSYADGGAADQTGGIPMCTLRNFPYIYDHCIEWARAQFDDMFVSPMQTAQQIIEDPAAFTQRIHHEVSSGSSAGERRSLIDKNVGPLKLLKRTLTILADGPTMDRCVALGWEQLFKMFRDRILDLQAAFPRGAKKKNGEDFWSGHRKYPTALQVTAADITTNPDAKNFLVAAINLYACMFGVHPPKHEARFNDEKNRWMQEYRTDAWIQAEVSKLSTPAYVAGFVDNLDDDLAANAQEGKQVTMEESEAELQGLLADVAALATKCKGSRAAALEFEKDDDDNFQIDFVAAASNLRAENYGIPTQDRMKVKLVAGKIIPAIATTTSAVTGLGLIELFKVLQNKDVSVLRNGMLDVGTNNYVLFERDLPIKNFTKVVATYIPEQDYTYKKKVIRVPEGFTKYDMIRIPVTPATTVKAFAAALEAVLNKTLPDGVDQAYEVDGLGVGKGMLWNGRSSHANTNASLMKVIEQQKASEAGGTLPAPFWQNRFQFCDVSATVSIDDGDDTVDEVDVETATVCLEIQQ
In words: Leishmania donovani Ubiquitin Activating Enzyme (LdE1). Type of assay: functional. The following applies: 30 µM.

Assay [3] deals with AMP-activated protein kinase, AMPK (Homo sapiens) (UniProt P54646+O43741+P54619+Q9UGJ0+Q9Y478+Q13131+Q9UGI9). In words: AMP-dependent Kinase enzyme assay. An in vitro enzyme assay that detects ADP turnover that is directly proportional to AMPK activity. This uses naive AMPK that is activated during the assay with MK-8722. The format is functional. The conditions noted are these: 30 µM.

In assay [4] the target is Sialic acid-binding Ig-like lectin 9 (Homo sapiens) (UniProt Q9Y336). As to the kind of experiment: Hs-Siglec9 ALPHAscreen SOP 20170721. The following applies: 10 µM. On the technique in general: Bead proximity is the source of the signal in Alpha formats.
The subject of the next assay is Trypanosoma cruzi. In words: Trypanosoma cruzi phosphomannomutase and mannose-1-phosphate guanylyltransferase assay. The format is functional. The conditions noted are these: 10 µM.
For assay [5], the target named is T2, Arginase-2, mitochondrial (Homo sapiens) (UniProt P78540).
T2 sequence (whole entry): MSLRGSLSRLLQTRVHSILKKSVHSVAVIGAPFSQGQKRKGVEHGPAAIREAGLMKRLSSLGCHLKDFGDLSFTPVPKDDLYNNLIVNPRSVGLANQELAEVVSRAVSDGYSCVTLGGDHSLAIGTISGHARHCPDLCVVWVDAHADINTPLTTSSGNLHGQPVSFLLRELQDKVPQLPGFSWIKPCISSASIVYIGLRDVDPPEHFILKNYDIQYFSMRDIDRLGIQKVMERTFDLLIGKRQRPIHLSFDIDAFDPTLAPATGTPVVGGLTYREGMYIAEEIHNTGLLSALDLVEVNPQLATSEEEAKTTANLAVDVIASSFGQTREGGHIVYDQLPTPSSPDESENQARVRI
As to the kind of experiment: in vitro enzyme assay to detect the production of urea directly proportional to the activity of Arginase II. Note: in the data most compounds retested in dose-response had high values. The format is functional. The conditions noted are these: 33.3 µM.

Assay [6] concerns the target T3, Proteasome subunit beta (Trypanosoma cruzi) (UniProt O96673).
T3 sequence (whole entry): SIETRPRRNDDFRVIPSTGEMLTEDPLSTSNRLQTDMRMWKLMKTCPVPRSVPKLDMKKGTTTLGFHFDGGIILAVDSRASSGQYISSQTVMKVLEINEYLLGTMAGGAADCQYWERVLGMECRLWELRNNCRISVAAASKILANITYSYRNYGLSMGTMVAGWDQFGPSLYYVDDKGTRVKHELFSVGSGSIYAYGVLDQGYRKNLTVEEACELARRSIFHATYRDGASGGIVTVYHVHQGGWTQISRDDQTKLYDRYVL
As to the kind of experiment: Trypanosoma cruzi proteasome chymotrypsin-like activity (TcProtChymo) assay. Note: in the data most compounds retested in dose-response had high values. The format is functional. The conditions noted are these: 9.37 µM.

For the next assay, the species on record is Homo sapiens. In words: To identify inhibition of the IFN signalling (Jak-Stat) pathway via expression of an eGFP reporter gene under the control of an IFN-stimulated response element (ISRE) containing MxA promoter. Type of assay: functional. The following applies: 30 µM. A general note: Reporter assays use an easily measured gene product as a stand-in for the process of interest.

The target of assay [7] is T4, Tyrosyl-tRNA synthetase, putative (Trypanosoma cruzi (strain CL Brener)) (UniProt Q4DSP6).
T4 sequence (whole entry): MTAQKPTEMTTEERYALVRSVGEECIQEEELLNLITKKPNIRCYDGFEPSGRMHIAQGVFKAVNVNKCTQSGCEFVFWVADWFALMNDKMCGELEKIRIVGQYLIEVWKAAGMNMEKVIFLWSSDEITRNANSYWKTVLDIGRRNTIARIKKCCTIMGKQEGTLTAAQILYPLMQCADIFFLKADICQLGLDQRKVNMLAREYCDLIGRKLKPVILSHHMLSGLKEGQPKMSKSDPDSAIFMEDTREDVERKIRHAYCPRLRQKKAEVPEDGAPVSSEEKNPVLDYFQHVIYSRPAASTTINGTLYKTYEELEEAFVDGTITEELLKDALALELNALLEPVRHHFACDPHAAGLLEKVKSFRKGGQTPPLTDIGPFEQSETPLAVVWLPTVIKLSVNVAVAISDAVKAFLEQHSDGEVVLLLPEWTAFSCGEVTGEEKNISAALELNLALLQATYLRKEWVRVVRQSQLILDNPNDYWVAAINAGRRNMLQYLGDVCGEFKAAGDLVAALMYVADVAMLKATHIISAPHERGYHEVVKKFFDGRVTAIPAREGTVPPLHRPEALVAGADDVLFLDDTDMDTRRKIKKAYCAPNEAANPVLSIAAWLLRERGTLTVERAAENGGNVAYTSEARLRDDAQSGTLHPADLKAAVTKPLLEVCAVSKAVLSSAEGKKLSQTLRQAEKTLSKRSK
As to the kind of experiment: Trypanosoma cruzi tyrosyl tRNA synthetase (TcYRS) _High Tyrosine SOP. Note: in the data most compounds retested in dose-response had high values. The format is functional. The conditions noted are these: 30 µM.

Assay [8] has as its target T4, Tyrosyl-tRNA synthetase, putative (Trypanosoma cruzi (strain CL Brener)). As to the kind of experiment: Trypanosoma cruzi tyrosyl tRNA synthetase (TcYRS) SOP. Type of assay: functional. The following applies: 30 µM.
For assay [9], the target named is Chromo domain-containing protein 1 (Saccharomyces cerevisiae (strain ATCC 204508 / S288c) (Baker's yeast)) (UniProt P32657). As to the kind of experiment: ScCHD-1 Enzyme Inhibition Assay. Note: in the data most compounds retested in dose-response had high values. The format is functional. The conditions noted are these: 30 µM.

For some assays here: Potency and affinity values are given separately.

Sialic acid-binding Ig-like lectin 9 (Homo sapiens), sequence (Q9Y336 whole entry): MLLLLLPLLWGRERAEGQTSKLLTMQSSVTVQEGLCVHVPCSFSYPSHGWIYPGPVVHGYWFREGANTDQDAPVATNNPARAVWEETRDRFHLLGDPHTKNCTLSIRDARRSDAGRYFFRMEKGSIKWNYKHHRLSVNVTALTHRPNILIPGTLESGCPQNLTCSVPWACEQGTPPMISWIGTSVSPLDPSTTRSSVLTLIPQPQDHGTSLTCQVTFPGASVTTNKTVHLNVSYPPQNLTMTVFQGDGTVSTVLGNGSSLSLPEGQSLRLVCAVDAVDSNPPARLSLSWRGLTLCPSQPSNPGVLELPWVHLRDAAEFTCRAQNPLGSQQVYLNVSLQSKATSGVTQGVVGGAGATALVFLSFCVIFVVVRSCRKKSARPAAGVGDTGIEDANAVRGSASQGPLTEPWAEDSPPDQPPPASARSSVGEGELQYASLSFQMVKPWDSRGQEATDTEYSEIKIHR
Chromo domain-containing protein 1 (Saccharomyces cerevisiae (strain ATCC 204508 / S288c) (Baker's yeast)), sequence (P32657 whole entry, the tested form may be a part): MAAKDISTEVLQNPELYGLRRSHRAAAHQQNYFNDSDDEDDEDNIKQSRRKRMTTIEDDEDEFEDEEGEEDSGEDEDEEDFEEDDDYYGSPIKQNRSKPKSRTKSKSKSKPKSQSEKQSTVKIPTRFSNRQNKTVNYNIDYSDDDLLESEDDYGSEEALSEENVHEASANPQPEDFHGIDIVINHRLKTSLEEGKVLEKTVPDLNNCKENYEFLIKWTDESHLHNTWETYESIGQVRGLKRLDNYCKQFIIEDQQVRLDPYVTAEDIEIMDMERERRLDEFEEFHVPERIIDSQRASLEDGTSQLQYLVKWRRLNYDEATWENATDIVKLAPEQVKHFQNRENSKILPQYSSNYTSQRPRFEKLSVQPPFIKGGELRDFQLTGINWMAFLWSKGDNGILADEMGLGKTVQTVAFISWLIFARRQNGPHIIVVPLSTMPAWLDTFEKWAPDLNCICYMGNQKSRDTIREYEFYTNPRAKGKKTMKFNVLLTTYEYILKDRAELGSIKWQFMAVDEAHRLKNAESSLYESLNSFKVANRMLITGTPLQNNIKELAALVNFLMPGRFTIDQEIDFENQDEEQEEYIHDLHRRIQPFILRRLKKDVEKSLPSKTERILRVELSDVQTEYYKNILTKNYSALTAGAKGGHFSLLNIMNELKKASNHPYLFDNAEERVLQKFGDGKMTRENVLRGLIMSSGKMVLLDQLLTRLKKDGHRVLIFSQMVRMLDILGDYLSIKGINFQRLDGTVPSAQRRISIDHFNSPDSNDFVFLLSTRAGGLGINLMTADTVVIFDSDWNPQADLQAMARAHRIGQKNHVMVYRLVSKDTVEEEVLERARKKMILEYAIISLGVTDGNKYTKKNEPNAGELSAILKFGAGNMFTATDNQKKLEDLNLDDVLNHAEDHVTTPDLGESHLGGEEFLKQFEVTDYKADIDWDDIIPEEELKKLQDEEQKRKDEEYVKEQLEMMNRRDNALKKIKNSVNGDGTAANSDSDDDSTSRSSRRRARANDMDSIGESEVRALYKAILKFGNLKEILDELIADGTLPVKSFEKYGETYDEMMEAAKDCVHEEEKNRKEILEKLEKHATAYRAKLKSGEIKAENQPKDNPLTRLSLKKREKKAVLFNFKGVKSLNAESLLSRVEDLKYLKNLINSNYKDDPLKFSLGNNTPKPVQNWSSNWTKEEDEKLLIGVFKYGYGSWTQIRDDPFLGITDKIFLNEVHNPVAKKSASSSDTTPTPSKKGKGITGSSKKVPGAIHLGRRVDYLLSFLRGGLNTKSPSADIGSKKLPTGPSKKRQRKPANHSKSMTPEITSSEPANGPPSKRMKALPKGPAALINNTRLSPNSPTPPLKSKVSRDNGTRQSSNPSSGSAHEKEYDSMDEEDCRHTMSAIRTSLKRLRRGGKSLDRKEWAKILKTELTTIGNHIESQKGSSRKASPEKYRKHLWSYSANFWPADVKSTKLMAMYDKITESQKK
Protein translocase subunit SecA (Escherichia coli (strain K12)), sequence (P10408 whole entry): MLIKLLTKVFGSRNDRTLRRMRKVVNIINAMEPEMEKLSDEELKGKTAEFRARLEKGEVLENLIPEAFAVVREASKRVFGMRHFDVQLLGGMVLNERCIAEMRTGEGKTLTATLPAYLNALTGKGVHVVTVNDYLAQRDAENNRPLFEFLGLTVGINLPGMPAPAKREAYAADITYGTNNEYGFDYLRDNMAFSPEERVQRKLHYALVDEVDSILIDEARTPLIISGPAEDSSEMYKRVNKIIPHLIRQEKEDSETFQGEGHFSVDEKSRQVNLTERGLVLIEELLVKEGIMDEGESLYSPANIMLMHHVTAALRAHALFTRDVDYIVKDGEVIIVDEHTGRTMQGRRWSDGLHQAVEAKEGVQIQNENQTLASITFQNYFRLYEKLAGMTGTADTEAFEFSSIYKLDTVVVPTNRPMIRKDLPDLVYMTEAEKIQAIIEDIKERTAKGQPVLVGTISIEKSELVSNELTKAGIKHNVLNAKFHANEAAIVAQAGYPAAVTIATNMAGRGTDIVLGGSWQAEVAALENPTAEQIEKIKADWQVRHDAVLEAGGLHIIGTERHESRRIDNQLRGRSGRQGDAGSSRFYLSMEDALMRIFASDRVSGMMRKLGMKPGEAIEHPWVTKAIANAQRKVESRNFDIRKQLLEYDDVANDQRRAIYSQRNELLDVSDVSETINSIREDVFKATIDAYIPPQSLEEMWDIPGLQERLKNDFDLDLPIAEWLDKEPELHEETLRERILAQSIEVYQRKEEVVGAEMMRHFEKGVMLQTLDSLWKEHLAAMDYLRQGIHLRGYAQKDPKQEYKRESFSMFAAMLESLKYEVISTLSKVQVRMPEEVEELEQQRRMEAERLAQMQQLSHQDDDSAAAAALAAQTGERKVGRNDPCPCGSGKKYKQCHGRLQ

Consider `Cc1ccc(C(=O)NCC2(O)CCOCC2)cc1Br`, for which the Percent Effect in assay [1] is -4.53%; in [2], 5.41%; in [3] it was 0.131%; in [4], 12.8%; in the assay with Trypanosoma cruzi it was -0.772%; in [5], -2.38%. For the same molecule, the Percent Effect is 7.07% in [6]; 19% in the assay filed under Homo sapiens; 4.76% in assay [7]; 7.32% in [8]; -2.67% in [9].
With `Cc1nc(NCc2ccc(C)o2)cc(C(=O)N2CCOCC2)n1`, the Percent Effect in assay [1] is -5.2%; in assay [2], 15.6%; in assay [3], -13.8%; in [4] it was 14.3%; with Trypanosoma cruzi it was 9.14%; in assay [5] it was -55.2%. For the same molecule, the Percent Effect is 10.5% in assay [6]; 4.67% in the assay listed under Homo sapiens; 4.3% in assay [7]; 8.64% in assay [8]; -6.33% in assay [9].
For the molecule `Cc1ccccc1S(=O)(=O)NC(=O)CSc1ccc2c(c1)OCCO2`, the Percent Effect in assay [1] was -0.381%; in assay [2] it was 1.39%; in assay [3] it was -0.933%; in assay [4] it was -9.91%; in the assay on Trypanosoma cruzi it was -3.21%; in [5] it was 0%. Moreover, the Percent Effect in assay [6] is 10%; in the assay filed under Homo sapiens, 1.45%; in assay [7], -11.6%; in assay [8] it was -7.69%; in assay [9] it was 0.792%.
With `O=C(Nc1ccccn1)C1=NN(c2ccccc2)C(=O)CN1`, the Percent Effect in [1] was 0.648%; in assay [2] it was 25.3%; in assay [3], -3.03%; in [4], -13.4%; in the assay with Trypanosoma cruzi, 1.6%; in assay [5] it was -5.32%. Also, the Percent Effect is 11.9% in assay [6]; 9.82% in the assay listed under Homo sapiens; 6.4% in assay [7]; 24.1% in assay [8]; -12.2% in assay [9].
Turning to `CC(C)OCCN1CCN(C(=O)c2cccc(CC#N)c2)CC1`, the Percent Effect in assay [1] is -0.779%; in assay [2], 18.2%; in assay [3] it was -4.35%; in assay [4], -10.2%; in the assay with Trypanosoma cruzi it was -8.99%; in assay [5], 4.27%. Moreover, the Percent Effect in [6] was 11.2%; in the assay listed under Homo sapiens, 18.6%; in [7] it was 4.85%; in [8], 9.76%; in assay [9], -7.58%.
With `CCOc1ccc(-c2ccnc(CC)n2)cc1C(=O)O`, the Percent Effect was 0.91% in assay [1]; 10.8% in assay [2]; -5.65% in assay [3]; 16.4% in assay [4]; 2.9% in the assay with Trypanosoma cruzi; -0.476% in [5]. In addition, the Percent Effect in [6] was 20%; in the assay listed under Homo sapiens it was -11.8%; in assay [7] it was 8.99%; in [8], -2.44%; in [9] it was -1.49%.
`CCN(c1ccc(C(=O)N2CCCC(C)C2)cc1)S(=O)(=O)CC` (stereo not given): the Percent Effect was -1.59% in assay [1]; -4.17% in [2]; 8.62% in assay [3]; -2.11% in assay [4]; 0.0972% in the assay on Trypanosoma cruzi; -3.09% in assay [5]. In addition, the Percent Effect in assay [6] is 9.3%; in the assay filed under Homo sapiens it was 23.2%; in [7], -2.1%; in assay [8], -7.69%; in [9], 1.02%.
For `CCOc1cccc(C(=O)N2CCN(c3nccc(OC)n3)CC2)c1`, the Percent Effect in assay [1] is -7.2%; in [2], 5.26%; in assay [3], 10.4%; in assay [4], -5.48%; with Trypanosoma cruzi it was -7%; in assay [5] it was 1.8%. In addition, the Percent Effect in assay [6] is 6.51%; in the assay listed under Homo sapiens it was 16.4%; in assay [7] it was -1.48%; in assay [8] it was 1.24%; in assay [9], -2.73%.
Regarding `O=C1OC2(CCN(C3CCCOC3)CC2)CN1CCc1ccccc1` (stereo not given), the Percent Effect in assay [1] was -0.187%; in [2] it was 7.79%; in assay [3], -6.88%; in assay [4], 5.02%; with Trypanosoma cruzi, -3.64%; in assay [5], -11%. Further, the Percent Effect is 14% in assay [6]; 15.6% in the assay filed under Homo sapiens; 3.23% in assay [7]; 6.17% in [8]; 0.643% in assay [9].
Turning to `COc1cc(C(=O)NC(CC(=O)O)c2cccs2)cc(Cl)c1OC` (stereo not given), the Percent Effect was -3% in assay [1]; 8.86% in assay [2]; 6.71% in assay [3]; -5.2% in assay [4]; -3.79% with Trypanosoma cruzi; 1.07% in [5]. Also, the Percent Effect was 20.9% in [6]; -0.746% in the assay listed under Homo sapiens; 2.08% in [7]; 5.06% in assay [8]; -25.4% in assay [9].
